# HCMV antiviral: qHTS Assay for inhibitors of the human cytomegalovirus (HCMV). HFF cells, HCMV-luciferase reporter, 72 h; active compounds read low. activity change, negative = inhibition, % at 57.5 µM. 410,000 compounds, 4.5% hits. AID 1259415, 2018; in the data active means activity change below about -60%; inconclusive means no clear call, values can overlap the other calls; inactive means above about -39%; further: on the % scale 0 is the no-effect control and ±100 the full control effect
#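 Compounds were evaluated in HFFs infected with an HCMV luciferase reporter virus (MOI 1 PFU/cell). Luciferase in lysates collected 72 h post infection served as the replication measure.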
# FMDV antiviral: High Throughput Screening for Foot and Mouth Disease Virus Antivirals | FMDV antiviral cell-based qHTS | Potency, µM (doses to about 57.9 µM), for inactives: at the top dose activity change, negative = inhibition, usual class: inhibitors | 410,000 compounds, 1.2% hits | AID 1159524, 2015; calls by dose curve; tested in HEK293T cells; further: read-out not given here; potency means the concentration at half of the fitted maximal effect; on the % scale 0 is the no-effect control and ±100 the full control effect; nearly all actives have a fitted effect of over 45% in size
# AmpC inh detg: qHTS Inhibitors of AmpC Beta-Lactamase (assay with detergent); P00811; AmpC hydrolysis of nitrocefin, absorbance 480 nm, 0.01% Triton; Potency, µM (highest dose often 114 µM), for inactives: at the highest dose activity change, negative = inhibition, usual class: inhibitors; 370,000 compounds, 0.041% hits;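 further: potency means the concentration at half of the fitted maximal effect; 0% = no-compound wells and -100% = no-enzyme wells; nearly all actives have a fitted effect of over 25% in size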
# Target sequence (P00811 whole entry, looked up): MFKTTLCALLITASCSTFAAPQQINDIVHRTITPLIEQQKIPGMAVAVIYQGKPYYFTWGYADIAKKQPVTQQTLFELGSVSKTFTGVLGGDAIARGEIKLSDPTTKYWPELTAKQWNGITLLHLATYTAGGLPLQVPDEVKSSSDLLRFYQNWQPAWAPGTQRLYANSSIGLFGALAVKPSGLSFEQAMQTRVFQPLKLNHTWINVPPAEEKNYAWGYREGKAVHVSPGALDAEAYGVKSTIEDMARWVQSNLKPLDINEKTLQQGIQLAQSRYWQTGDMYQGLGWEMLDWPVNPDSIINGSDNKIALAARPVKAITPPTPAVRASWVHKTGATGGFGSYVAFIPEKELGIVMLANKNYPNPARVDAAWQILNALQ
#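 AmpC (5.3 nM in the dispensed reagent) in 20 mM phosphate pH 7.0 with 0.01% (detergent screen) or 0.0001% Triton X-100 was preincubated with compounds for 15 min at room temperature. Nitrocefin was then added from an 800 uM solution, and hydrolysis was followed at 480 nm.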
# AmpC no deterg: qHTS Inhibitors of AmpC Beta-Lactamase (assay without detergent) | P00811 | AmpC nitrocefin hydrolysis, absorbance 480 nm, 0.0001% Triton | Potency, µM (series often up to 57.1 µM), for the others: top-dose activity change, negative = inhibition, usual class: inhibitors | 330,000 compounds, 0.52% hits | AID 485341, 2010;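 further: potency means the concentration at half of the fitted maximal effect; plate controls were no compound for no effect and no enzyme for full effect; nearly all actives have a fitted effect of over 20% in size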
#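 20 mM phosphate pH 7.0 + 0.01% (detergent screen) or 0.0001% Triton X-100; 5.3 nM AmpC reagent; cpd preinc 15 min RT; nitrocefin (800 uM stock) to start; A480 q20 s × 4 min; Activity was normalised to no-enzyme and no-compound control wells.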
# HCV inhibitor: qHTS Assay for Inhibitors of Hepatitis C Virus (HCV); 340,000 compounds, 3.4% hits; AID 651820, 2012; Huh7.5.1 HCVcc-Cre infection, luciferase reporter, 44 h; Potency, µM (titrated, usually from 41.8 µM), without a hit: at the top dose activity change, negative = inhibition, actives largely listed as inhibitors; further: potency means the concentration at half of the fitted maximal effect; on the % scale 0 is the no-effect control and ±100 the full control effect
#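 Reporter virus HCVcc-Cre (~0.5 moi) infects cells exposed to compound; seeding density 1,000 cells/well with 4 h settling beforehand. Luminescence, 15 sec read, taken 44 h post-infection following a 15 min RT substrate incubation.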
# HCV confirm: qHTS Assay for Inhibitors of Hepatitis C Virus (HCV): Confirmation Assay for Cherry-picked Compounds; shares compounds with HCV inhibitor; HCVcc-Cre infectious virus cell assay, luciferase, inhibition; Potency, µM (top dose mostly 41.8 µM), inactives show top-dose activity, negative = inhibition, actives largely listed as inhibitors; 640 compounds, 78% hits; AID 720575, 2013; further: potency means the concentration at half of the fitted maximal effect; nearly all actives have a fitted effect of over 80% in size
# HCV cytotox: qHTS Assay for Inhibitors of Hepatitis C Virus (HCV): Cytotoxicity Counterscreen for Cherry-picked Compounds. shares compounds with HCV inhibitor. HCV host cell line cytotoxicity counterscreen. Potency, µM (highest dose often 41.8 µM), inactives show top-dose activity change, negative = cytotoxicity, hits mostly inhibitors. 640 compounds, 22% hits;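 further: potency means the concentration at half of the fitted maximal effect; 44 h compound exposure; on the % scale 0 is the no-effect control and ±100 the full control effect; nearly all actives have a fitted effect of over 55% in size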
# An asterisk follows results filed as active; ? = inconclusive; nt = no result shown. Compounds with a hit are over-represented: about 7.3% of the library has one in this group of screens. Unless noted, the call rests on the fitted dose curve; in most records, active means well fitted curve in the direction sought with a large enough effect; inconclusive means small, poorly fitted or top-dose-only effect, or another doubt; inactive means no such curve, though single readings can be large; an effect the other way counts as inactive or inconclusive.
SMILES,HCMV antiviral,FMDV antiviral,AmpC inh detg,AmpC no deterg,HCV inhibitor,HCV confirm,HCV cytotox
Cc1ccc(C(=O)OC(C)C(=O)Nc2ccc(Cl)cn2)s1 (stereo not given),7,-15%,-9%,-20%,4%,nt,nt
C[C@@H](CSc1ccc(Br)cc1)CN1CC[C@H](NC(=O)OCc2ccccc2)CCC1=O,-25,25µM*,nt,92%,4.5µM*,14µM*,-63%
CCN(CC)CCNC(=O)c1cnn(-c2ncc3c(n2)-c2ccc(OC)cc2CC3)c1C,nt,-18%,nt,nt,nt,nt,nt
Cc1cc(C)c(S(=O)(=O)Nc2ccc(-c3cn4ccccc4n3)cc2)c(C)c1,?,0%,4%,-34%,?,22µM*,-14%
CCOC(=O)c1ccc(NS(=O)(=O)c2cc(Br)cc3c2N(C(C)=O)C(C)C3)cc1 (stereo not given),-29,25%,11%,nt,nt,nt,nt
COc1ccc(CCNC(=O)c2cc3c(s2)-c2ccccc2OC3)cc1OC,?,?,21%,nt,nt,nt,nt
CC(CC(=O)OCC(=O)NCc1ccc(Cl)cc1)c1ccccc1 (stereo not given),11,-6%,?,-9%,?,nt,nt
CCN(CC)S(=O)(=O)c1ccc(OC)c(NC(=O)CSc2cc(Cl)ccc2Cl)c1,?,-3%,-8%,-11%,?,22µM*,22%
COc1ccc(CCC(=O)NCc2nc3cccnc3n2Cc2ccccc2)cc1,?,3%,1%,nt,nt,nt,nt
CSc1ncccc1C(=O)NCC1Cc2cc(-c3cnccn3)cc(Cl)c2O1 (stereo not given),nt,12%,nt,nt,nt,nt,nt
CCC[C@H]1[C@@H](NS(=O)(=O)c2ccc(-c3ccccc3)cc2)CC[C@@]23CCCN2C(=O)CCC[C@@H]13,-6,nt,nt,nt,nt,nt,nt
Nc1ccc2c(c1)C(=O)c1ccc(Br)cc1-2,45,-1%,nt,nt,?,-20%,-10%
Cc1ccc(OCC(O)Cn2c3ccccc3c3ccccc32)cc1 (stereo not given),-34,nt,7%,-4%,?,nt,nt
COc1ccc(CN2CCC(N(CCc3ccccc3)Cc3ccccc3)CC2)c(OC)c1,-99*,18µM*,?,82%,2.5µM*,7µM*,?
CC(NC(=O)c1ccco1)c1nnc2n1CCN(Cc1cccc(Cl)c1)CC2 (stereo not given),nt,-1%,nt,nt,nt,nt,nt
CCOc1ccc2nc(N/C(N)=N/C(=S)Nc3ccc(OC)cc3)nc(C)c2c1,-8,-8%,-6%,-31%,?,nt,nt
CC(C)OC(=O)N(C)C[C@@H]1OCc2cnnn2CCCC(=O)N([C@H](C)CO)C[C@H]1C,4,-8%,nt,nt,nt,nt,nt
CCN(Cc1ccccc1)c1ccc(/C=N/NC(=O)c2cccc(S(=O)(=O)N3CCOCC3)c2)cc1,?,?,-9%,9%,?,5.6µM*,-34%
O=C(CCC(=O)N1CCOc2ccccc21)N1CCN(c2ccccc2)CC1,9,-22%,-13%,46%,8%,nt,nt
CCCC(=O)NCC(c1ccc2c(c1)OCO2)N1CCN(c2ccc(F)cc2)CC1 (stereo not given),-3,-19%,-7%,nt,nt,nt,nt
CC12CC3CC(C)(C1)CC(NCc1ccncc1)(C3)C2,-27,2%,-4%,-28%,7%,nt,nt
CCOc1ccc2nc(N/C(N)=N/S(C)(=O)=O)nc(C)c2c1,8,35%,-4%,-31%,5%,nt,nt
O=C(Nc1ccn(Cc2ccccc2F)n1)c1ccc(COc2ccc(Br)cc2)cc1,-103*,?,8%,-30%,6.3µM*,4.4µM*,-72%
CCCCCCCCCCn1c2c(c(=N)c3c1CCC3)CCC2,-98*,18µM*,10%,73%,3.5µM*,1.8µM*,2.2µM*
CCOC(=O)c1cc2c(=O)n3ccccc3nc2n(Cc2ccco2)c1=NC(=O)c1cccc(F)c1,-13,19%,4%,nt,nt,nt,nt
SMILES,HCMV antiviral,FMDV antiviral,AmpC inh detg,AmpC no deterg,HCV inhibitor,HCV confirm,HCV cytotox
COc1ccccc1NC(=O)c1ccc(NC(=O)c2cc3c(s2)CCC3)cc1,-24,?,9%,-40%,8.9µM*,8.9µM*,17%
CC1(C)C/C(=N\O)C(C(O)c2cccc([N+](=O)[O-])c2)C(C)(C)N1 (stereo not given),1,2%,-4%,-5%,16%,nt,nt
Cc1c(C(=O)NCCc2ccc(Cl)cc2)cccc1-n1cnc2cccnc21,0,?,14%,nt,nt,nt,nt
O=C(CSc1nc2nn(-c3ccccc3)c(=O)c-2c2n1CCCCC2)Nc1ccccc1[N+](=O)[O-],-36,15%,?,17%,?,14µM*,35%
CC(=O)c1c(C)n(C)c2ccc(O)cc12,-7,-8%,0%,-14%,-6%,nt,nt
Cc1ccccc1Oc1nc(-c2ccccn2)nc2ccccc12,-99*,-9%,-3%,61%,7.9µM*,11µM*,?
O=C(Nc1cccc(C(F)(F)F)c1)C1CCN(S(=O)(=O)c2ccc(N3CCCC3=O)cc2)CC1,-66*,?,2%,25%,6.3µM*,8.9µM*,14µM*
CC1CCCN(CC(O)COc2ccc(-c3ccccc3)cc2)C1 (stereo not given),-28,-24%,-4%,28%,2.8µM*,16µM*,52%
CC(=O)N(C)c1ccc(OCC(O)Cn2c3ccc(Cl)cc3c3cc(Cl)ccc32)cc1 (stereo not given),nt,?,1%,35%,0.89µM*,4µM*,28µM*
Cc1cccc(N2CCN(C(=O)CN3C(=O)COc4ccc(S(=O)(=O)N5CCOCC5)cc43)CC2)c1C,4,-8%,0%,nt,nt,nt,nt
COc1ccc(CCNc2ncnc3[nH]ncc23)cc1OC,?,18µM*,2%,-16%,?,8.9µM*,-21%
COc1cc(C(=O)N2CCN(CC(O)COc3ccccc3)CC2)cc(OC)c1OC (stereo not given),40,12%,nt,nt,14%,nt,nt
COc1ccc(Sc2cccc(Cl)c2)c(C(=O)O)c1,-6,nt,nt,nt,nt,nt,nt

# Assay outcomes as filed in PubChem BioAssay.
